# Rv3671c protease – Rv3671c (M. tuberculosis) protease inhibition | P9WHR9 | actives 0.048% (n = 320,000) | inhibition, % at 5.96 µM; in the data active means inhibition above about 38%;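 further: extracellular domain of Rv3671c used as enzyme; 0% = enzyme with DMSO and 100% = no enzyme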
# Mtb bLac sens – beta-lactam sensitization of Mtb H37Rv; M. tuberculosis H37Rv growth with meropenem, percent inhibition; inhibition, % at 25 µM; actives 0.27% (n = 330,000); AID 434955; call rule not given here;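 further: growth measured after seven days incubation then overnight dye step; 0% = bacteria only wells and 100% = bacteria with antibiotic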
# RecA intein inh – inhibitors of M. tuberculosis RecA intein splicing; P9WHJ3; actives 0.75% (n = 290,000); inhibition, % (test concentration not listed); cell-free RecA intein splicing, fluorescence; in the data active means inhibition above about 30%;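 further: 0% = vehicle wells and 100% = reference inhibitor control wells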
# UGM FP inh – Mtb UDP-galactopyranose mutase inhibition. purified UGM, fluorescence polarization probe displacement. inhibition, % at 10 µM. AID 504406. actives 0.06% (n = 320,000); in the data active means inhibition above about 10%, passing the limit was not always enough
# FBA Mtb inh – Mtb fructose-bisphosphate aldolase inhibition; P9WQA3; purified M. tuberculosis FBA, fluorescence read-out; inhibition, % at 1 µM; actives 2.3% (n = 360,000);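 further: 0% = vehicle and 100% = reference inhibitor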
# Target sequence (P9WQA3 whole entry, looked up): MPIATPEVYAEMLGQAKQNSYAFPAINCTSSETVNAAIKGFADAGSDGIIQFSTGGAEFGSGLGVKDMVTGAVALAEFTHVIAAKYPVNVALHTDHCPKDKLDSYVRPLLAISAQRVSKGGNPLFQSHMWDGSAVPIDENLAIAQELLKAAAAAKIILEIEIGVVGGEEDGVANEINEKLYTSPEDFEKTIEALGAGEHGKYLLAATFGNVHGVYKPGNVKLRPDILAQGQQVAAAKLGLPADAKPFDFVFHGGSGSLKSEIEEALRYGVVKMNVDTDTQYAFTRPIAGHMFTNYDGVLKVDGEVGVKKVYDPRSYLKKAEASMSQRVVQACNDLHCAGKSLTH
# GDH-TPI counter-1 – counter-screen for M. tuberculosis FBA inhibitors: GDH-TPI coupled enzymes. GDH-TPI coupled enzyme counterscreen, NADH absorbance. actives 1.2% (n = 360,000). inhibition, % at 4.8 µM. AID 588335; in the data active means inhibition above about 30%;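 further: 0% = DMSO wells and 100% = wells lacking the enzyme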
# Mtb FBA confirm – Mtb FBA inhibition, confirmed | inhibition, % at 1 µM | shares compounds with FBA Mtb inh | actives 78% (n = 5,600) | purified M. tuberculosis FBA, fluorescence read-out;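 further: 0% = vehicle wells and 100% = reference inhibitor wells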
# GDH-TPI counter-2 – counter-screen for M. tuberculosis FBA inhibitors: GDH-TPI coupled enzyme inhibition. shares compounds with FBA Mtb inh. GDH-TPI coupled enzyme counterscreen, fluorescence. inhibition, % at 1 µM. actives 81% (n = 5,600); in the data active means inhibition above about 10%
# The depositor's hits bear a star; / = no result given; + = active, no number. A selection: hits, their analogues and other compounds. The true share with any hit is near 4%. Unless noted, no stated cut-off is given here; in the data, active means inhibition above about 27%; inactive means the rest.
SMILES,Rv3671c protease,Mtb bLac sens,RecA intein inh,UGM FP inh,FBA Mtb inh,GDH-TPI counter-1,Mtb FBA confirm,GDH-TPI counter-2
CCOC(=O)c1nnn(-c2ccccc2C#N)c1C,1,-3,-2,1,-1,-6,/,/
CCn1cc(C(=O)NC2CCCCC2C)c(=O)c2ccc(C)nc21 (configuration not stated),-8,-2,-1,0,-4,14,/,/
CC1=C(C)CC(C(=O)NCc2c(F)cccc2Cl)C(C(=O)O)C1 (configuration not stated),3,3,-1,2,3,-6,/,/
CN(C)CCNc1nc(-c2ccccc2CO)c2sccc2n1,/,/,/,/,13,8,/,/
Cn1ncn2c(=O)c3c(nc12)-c1ccccc1CC31CCCC1,-3,-7,0,-3,44*,7,+,+
CCCCN1C=C(C(C)=O)C(=O)CC1,/,/,/,/,1,-9,/,/
Cc1cccc(Oc2nc3ccccn3c(=O)c2/C=C(\C#N)C(=O)NC2CCS(=O)(=O)C2)c1C (configuration not stated),2,2,-24,-2,51*,8,107*,80*
Nc1cc2ccncc2c2ccccc12,6,12,-85,0,102*,7,+,+
O=C(CNc1cc(S(=O)(=O)N2CCOCC2)ccc1NCC1CCCO1)Nc1ccccc1F (configuration not stated),4,-6,-4,-1,1,1,/,/
OC(COc1ccc2cc(Br)ccc2c1)Cn1ccnc1 (configuration not stated),-1,82,0,3,-1,2,/,/
CCN(CC)CCCN(Cc1cc2cc3c(cc2[nH]c1=O)OCO3)C(=S)NCCOC,-2,3,-1,1,52*,34*,2,1
NC(=O)c1ccccc1NS(=O)(=O)Cc1ccc(Cl)cc1,-1,1,-1,2,70*,-6,-9,-8
COc1ccc(CCNc2cc(C)nc3c(-c4ccc(Cl)cc4)cnn23)cc1OC,4,87,10,-2,34*,5,42*,34*
NS(=O)(=O)c1ccc(CCNC(=O)c2cc(-c3cccs3)nc3ccccc23)cc1,/,/,1,/,99*,10,+,+
CCOc1ccc(Oc2c(C)oc3cc(O)ccc3c2=O)cc1,-8,3,-3,-2,44*,9,+,160*
O=C(N/N=C/C=C/c1ccccc1)NC1CCCCC1,-9,9,0,0,68*,13,167*,145*
O=S(=O)(NCc1c(Cl)cccc1Oc1ccccc1)c1ccccc1,-1,4,12,0,2,1,/,/
O=C(COc1ncnc2scc(-c3ccc(Cl)cc3)c12)NCc1ccco1,-2,92,1,0,83*,1,5,-2
CCOC(=O)C1=CN(Cc2ccc(OC)cc2)C=C(C(=O)OCC)C1c1cccs1,-1,5,-14,0,32*,5,151*,136*
Fc1ccc(-n2c(Cn3nnc4ccccc43)n[nH]c2=S)cc1,-2,-9,-4,0,5,-1,/,/
COc1ccc(-n2c(C)cc3cc(OC(C)=O)ccc32)cc1,2,3,1,-1,58*,5,68*,49*
COc1c(C)cc(C(O)c2ncc(-c3cccc4ccccc34)[nH]2)cc1C (configuration not stated),/,/,/,/,35*,1,+,+
Cc1ccc(C(=O)N/N=C/c2ccc(-c3cccc(Cl)c3)o2)cn1,6,62,-4,0,1,28,/,/
COc1ccccc1CNC(=O)CCCN1C(=O)COc2ccc(C)cc21,-10,-7,1,-3,-1,-1,/,/
O=C(O)CCCC(=O)Nc1ccc(S(=O)(=O)Nc2nccs2)cc1,/,7,-9,3,1,4,/,/
SMILES,Rv3671c protease,Mtb bLac sens,RecA intein inh,UGM FP inh,FBA Mtb inh,GDH-TPI counter-1,Mtb FBA confirm,GDH-TPI counter-2
COC(=O)c1sccc1NC(=O)CN(C)NS(=O)(=O)c1ccc(F)cc1,4,0,-2,0,27*,6,95*,72*
Cc1c(Cl)cccc1NC(=S)N1CCc2ccccc2C1,1,-6,3,-2,-1,9,/,/
C[C@@H](NC(=O)[C@@H]1Cc2ccccc2CN1C(=O)OC(C)(C)C)C(=O)NC1CCCC1,-3,20,-2,0,0,5,/,/
CCC(=O)N1CCC2(CC1)Oc1ccc(F)cc1C(=O)C21CC(c2cccnc2)=NO1 (configuration not stated),6,-7,2,-2,8,12,/,/
CCC1(C(=O)OC)CCc2c(cc(OC)c3ccccc23)C1=O (configuration not stated),-5,18,/,6,28*,4,111*,71*
CCCN1C2CCCC1CC(NC(=O)c1cccc(Cl)c1)C2 (configuration not stated),-3,-2,0,1,1,3,/,/
O=C(c1ccccc1)n1ccc(-c2cnc(-c3ccccc3)s2)n1,5,-1,3,-1,95*,12,73*,58*
COc1ccc(-c2oc3ccc(N4CCOCC4)cc3c2C#CCO)cc1,3,73,2,3,33*,47*,48*,35*
CCOC(=O)c1[nH]c2ccc(OC)cc2c1NC(=O)CN1CCSCC1,6,0,/,3,44*,7,68*,52*
COc1cccc(CNC(=S)Nc2ccc3c(c2)c(=O)n(C)n3Cc2csc(C)n2)c1,/,/,/,/,18,5,/,/
CNC(=O)c1ccc(NC(=O)Cc2ccc(S(=O)(=O)N3CCOCC3)s2)cc1,-5,-14,-2,-1,-1,4,/,/
Cc1cc2nc(-c3ccc(SCc4ccccn4)nc3)[nH]c2cc1C,-19,6,0,0,41*,38*,54*,51*
COc1ccc2[nH]c(-c3ccc(C)cc3)cc(=O)c2c1,2,0,-9,0,44*,17,+,165*
O=C(NC1CCCN(Cc2ccc(Cl)cc2)C1)c1cnc2ccccn2c1=O (configuration not stated),-2,6,3,2,55*,24,118*,82*
